About 83,000 compounds went through this panel and 20% of them were active in at least one assay; those are over-represented in the sample as a whole.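 The test compound was applied at a single concentration to cells in 96-well plates for 48 hours, and percent growth was recorded.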 Values without a mark were called inactive. Activity calls are given as the source filed them. Rule for the calls: active = growth percent below 10; inactive = the rest.
What was measured:
Test in all cases: NCI-60 one-dose screen, 48 h (100 = growth as untreated, 0 = no growth, -100 = all killed)
Conditions in all cases: 10 µM unless noted
T-47D breast = system: T-47D breast
BT-549 breast = system: BT-549 breast
MDA-MB-435 melanoma = system: MDA-MB-435 melanoma
SW-620 colon = system: SW-620 colon
MCF7 breast = system: MCF7 breast
HCT-116 colon = system: HCT-116 colon
KM12 colon = system: KM12 colon
HCC-2998 colon = system: HCC-2998 colon

SMILES | growth (T-47D breast) | growth (BT-549 breast) | growth (MDA-MB-435 melanoma) | growth (SW-620 colon) | growth (MCF7 breast) | growth (HCT-116 colon) | growth (KM12 colon) | growth (HCC-2998 colon) [%]
COc1cc2c(cc1O)CC[C@@H]1[C@@H]2CC[C@]2(C)[C@@H](OCCCN(C)C)CC[C@@H]12 | -48.9% (active) | -54.4% (active) | -61.8% (active) | -43.1% (active) | -68.9% (active) | -71% (active) | -48.5% (active) | –
C=C1C(=O)O[C@H]2[C@H]1CC/C(C=Nc1ccc(C(F)(F)F)cc1N)=C\CC[C@@]1(C)O[C@@H]21 | 14.8% | 16.3% | 0.426% (active) | -32% (active) | 10.7% | -77.1% (active) | 20.3% | –
COc1ccc(C(=O)COc2cccc(/C=C3\CSc4ccccc4C3=O)c2)cc1 | 69.7% | -74.8% (active) | -21.1% (active) | -96.9% (active) | -79.8% (active) | -87.5% (active) | -77.3% (active) | –
NC(=NCCCC1(c2ccccc2)CCCC1)Nc1ccc(Cl)cc1 | 3.02% (active) | 86.8% | 10.9% | -32.9% (active) | 12.4% | 0.509% (active) | 15.2% | –
C=C(C)C(=O)Nc1ccc(NC(C)C)cc1 | 100% | 156% | 117% | 105% | 146% | 105% | 109% | –
Cc1ccc(O)c(N2C(=NCc3ccco3)NS(=O)(=O)c3cnccc32)c1 | 110% | 101% | 91.8% | 111% | 101% | 99% | 112% | –
C=C1C(=O)O[C@H]2[C@H]1CC/C(COC(=O)NCc1ccc(OC)c(OC)c1)=C\CC[C@@]1(C)O[C@@H]21 | 30.2% | 75.2% | 54.8% | 14.1% | 34.5% | 7.17% (active) | 90.9% | –
Cc1cc(C)nc(SC2=C(Nc3ccc(O)cc3)C(=O)N(Cc3ccccc3)C2=O)n1 | 45% [40 µM] | 63.9% [40 µM] | 80.1% [40 µM] | 113% [40 µM] | 77.1% [40 µM] | 95.4% [40 µM] | 103% [40 µM] | –
CC(=O)c1cc(C(=O)c2ccc3c(c2)Sc2ccccc2N3)n2ccccc12 | 43% | 45.8% | -9.84% (active) | 23.9% | 24.7% | 0.708% (active) | 9.91% (active) | –
CCOc1nc(-c2ccccc2)cc2c(O)c(C(=O)O)[nH]c(=O)c12 | 97.9% | 108% | 109% | 114% | 103% | 105% | 93.4% | –
CC/C=C\C/C=C\C[C@H]1C/C=C2/C(=O)C=C[C@@H]2C/C=C\CCC(=O)O1 | 23.4% | -3.33% (active) | 0.314% (active) | 8.89% (active) | 26.1% | -48.7% (active) | -27.8% (active) | –
OC(COc1cccc2ccccc12)CN1CCN(c2ccccc2Cl)CC1 (configuration not stated) | 74.5% | 106% | 100% | 88.5% | 105% | 71.4% | 99.7% | –
CC(C)(CCCN=C(N)Nc1ccc(Cl)cc1)c1ccc(F)cc1 | 53.9% | 82.6% | 63% | 43.4% | 52.9% | 28.6% | 57.5% | –
O=c1c2c3c(sc2nc(N/N=C/c2cn(-c4ccccc4)nc2-c2ccc(Cl)cc2)n1Cc1ccccc1)CCCC3 | 105% | 92.1% | 93.4% | 107% | 104% | 90.3% | 103% | –
COc1ccc(CN2c3ccccc3Sc3ccccc32)c(C(F)(F)F)c1 | 25.9% | 53.5% | -33.6% (active) | 25.8% | 24.5% | 7.74% (active) | 20% | –
COc1ccc2nc(NC(=O)CSc3nnc4n3S(=O)(=O)c3ccccc3N4c3ccccc3)sc2c1 | 93.7% | 83.7% | 97.8% | 107% | 82.3% | 87.9% | 97.4% | –

SMILES | growth (T-47D breast) | growth (BT-549 breast) | growth (MDA-MB-435 melanoma) | growth (SW-620 colon) | growth (MCF7 breast) | growth (HCT-116 colon) | growth (KM12 colon) | growth (HCC-2998 colon) [%]
NC(=NCCCOc1ccc(Cl)cc1)Nc1ccc(C(F)(F)F)cc1 | 2.82% (active) | 73.2% | 8.95% (active) | 14.5% | 9.17% (active) | 8.24% (active) | 25.2% | –
NC(=NC1C2CC3CC(C2)CC1C3)Nc1ccc(I)cc1 (configuration not stated) | 2.31% (active) | 53.7% | 30.7% | 20.9% | 9.29% (active) | 8.08% (active) | 45.9% | –
Fc1ccc2[nH]cc(SSc3c[nH]c4ccc(F)cc34)c2c1 | 27.5% | 39.6% | 46.2% | 91.2% | 32.2% | 25.3% | 24.3% | –
COc1cccc2c1C(=O)c1c(O)c3c(c(O)c1C2=O)C[C@](O)(C(=O)CO)C[C@H]3O[C@@H]1C[C@@H](NC(=O)CCCN(C)C2(c3ccc(F)cc3)CC3CCC2C3)[C@H](O)[C@@H](C)O1 (some centres not stated) | 81.2% | 58.6% | -88.3% (active) | -78.5% (active) | -59% (active) | -90.1% (active) | -77.8% (active) | –
CC1SC(c2ccc(N(C)C)cc2)N(NC(=O)C(O)(c2ccccc2)c2ccccc2)C1=O (configuration not stated) | 87.6% | 93.1% | 84.3% | 104% | 118% | 80.8% | 87.4% | –
COc1ccc(C(=O)COc2ccc(/C=C3\COc4ccc(OC)cc4C3=O)cc2)cc1 | 84.9% | 77.6% | 77.1% | 80.2% | 34.2% | 64% | 68.4% | –
O=C1NC(=O)C(c2ccc(Cl)cc2Cl)N1 (configuration not stated) | 111% | 122% | 113% | 106% | 101% | 103% | 104% | –
CCOc1ccc(-n2nc(C(=O)Nc3cc(OC)c(OC)c(OC)c3)nc2-c2cc(OC)c(OC)c(OC)c2)cc1 | 51.4% | 91.4% | 79.6% | 95.5% | 83.2% | 75.8% | 81.8% | –
CC/C=C\C[C@H](O)C/C=C1/C(=O)C=C[C@@]1(C)C/C=C\CCCC(=O)OC | 98.2% | 104% | 106% | 114% | 92.8% | 94% | 102% | –
C=C1C(=O)O[C@H]2[C@H]1CC/C(COC(=O)NCCc1ccc(OC)c(OC)c1)=C\CC[C@@]1(C)O[C@@H]21 | 33.2% | 64.3% | 58.3% | 18.9% | 34.8% | 5.66% (active) | 84.4% | –
COc1ccc(CN2c3ccccc3Oc3ccccc32)cc1F | 58.1% | 70.1% | -0.932% (active) | 33.6% | 42.7% | 31.1% | 40.7% | –
O=C1/C(=C/N2N=C(c3ccc4ccccc4c3)CC2c2ccccc2O)SC(=S)N1c1cccnc1 (configuration not stated) | 44.5% | 6.36% (active) | -48.7% (active) | 24% | 17.3% | – | 18.2% | 28.5
c1ccc2[nH]c(-c3ccc(Nc4nc(N5CCCC5)nc5[nH]ncc45)cc3)nc2c1 | -52.6% (active) | 59.7% | -76.6% (active) | -64.1% (active) | -21.5% (active) | -71.8% (active) | -32.6% (active) | –
N#CCCN=Nc1c(O)[nH]c2ccc(F)cc12 | 96.4% | 108% | 96.6% | 98.3% | 93.9% | – | 101% | 97.9
CCOc1ccc(-n2nc(C(=O)Nc3ccccc3)nc2-c2cc(OC)c(OC)c(OC)c2)cc1 | 39.4% | 60.9% | 0.193% (active) | 36.2% | 37% | 21.2% | 27.5% | –

Reference: PubChem BioAssay (NCI)
